Our source for the Potency values is PubChem BioAssay (Tox21).

Test [1] concerns the target KiSS-1 receptor (Homo sapiens) (UniProt Q969F8). Briefly: Human kisspeptin (KISS1R) small molecule agonists, calcium flux assay in KISS1R-HEK293 cells (AID 1920064; active = well fitted activation curve with a large enough effect in the repeat runs). The method, boiled down:
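Agonist mode: intracellular calcium rise tracked at 1 s intervals over 3 min (480/540 nm) immediately after compound addition to dye-loaded KISS1R-HEK293 stable cells. Each compound tested at 15 concentrations in triplicate.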
In general terms: Calcium flux is commonly read through the fluorescence of an indicator in the cells.

Test [2] is described as follows: G protein-coupled receptor (GPCR) small molecule agonists, calcium flux assay: HEK293 wild type cell line counter screen (AID 1920065). The gist of the method:
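Calcium flux counter screen: compound added in agonist mode at 15 concentrations in triplicate to dye-loaded parental HEK293 cells. Fluorescence (480/540) read kinetically for 3 min; ATP served as positive control.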

Test [3] in a line: p53 small molecule agonists, cell-based qHTS assay with human liver microsomes (AID 1963577). The gist of the method: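 Cells carrying a p53-responsive bla reporter were rested 5 h (37 C, 5% CO2) before compound transfer. Human liver microsomes plus NADPH, 0.5 mg/mL final apiece, supplied metabolism during the 16 h 37 C exposure.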
On the technique in general: Quantitative high-throughput screening tests each substance at several concentrations.

Test [4] can be described thus: p53 small molecule agonists, cell-based qHTS assay with rat liver microsomes (AID 1963578). The method, boiled down: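 Fluorescence from a beta-lactamase reporter under a p53 response element was measured after cells had been incubated 16 h at 37 C with test compound and rat liver microsomes plus NADPH (0.5 mg/mL final each).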
Test [5] is described as follows: p53 small molecule agonists, cell-based qHTS assay with human liver microsomes: qHTS cell viability counter screen (AID 1963579). Also: nearly all actives have a fitted effect of over 45% in size. The method, boiled down: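 Seed p53RE-bla cells at 4,000 per well; incubate 5 h at 37 C; add compound, human liver microsomes and NADPH; incubate 16 h at 37 C; add CellTiter-Glo; after 30 min at room temperature, read luminescence.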
Test [6] in a line: p53 small molecule agonists, cell-based qHTS assay: qHTS cell viability counter screen (AID 1963581). Also: nearly all actives have a fitted effect of over 45% in size. Also: potency is read from the fitted curve at half-maximal effect. The method, boiled down: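 Counter screen read by CellTiter-Glo luminescence (ATP content, 30 min at room temperature), run in the same wells as the beta-lactamase reporter read. HCT-116 p53RE-bla cells saw compounds for 16 h at 37 C.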
Test [7] has as its target 5-hydroxytryptamine receptor 2A (Homo sapiens) (UniProt P28223). Description: 5-hydroxytryptamine receptor 2A (HTR2A) small molecule antagonists, cell-based qHTS assay (AID 1963586). Also: nearly all actives have a fitted effect of over 45% in size. Also: potency is read from the fitted curve at half-maximal effect. The gist of the method:
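CHO cells stably expressing human HTR2A were plated for 18 h at 37 C, then loaded with calcium dye for 1 h. Compounds were preincubated 5 min at room temperature before DOI (4 nM solution) was added. Kinetic fluorescence was read for 3 min.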

The target is the same in test [8]. Briefly: 5-hydroxytryptamine receptor 2A (HTR2A) small molecule agonists, cell-based qHTS assay (AID 1963587). Also: nearly all actives have a fitted effect of over 30% in size. The gist of the method: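 HTR2A-CHO cells, plated 18 h at 37 C/5% CO2, dye-loaded 1 h at 37 C; compounds in DMSO added by pin tool (agonist mode). Intracellular calcium flux read as kinetic fluorescence on FDSS over 2 min at 1 s intervals.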
Test [9] concerns the target Muscarinic acetylcholine receptor M1 (Homo sapiens) (UniProt P11229). Briefly: Cholinergic receptor muscarinic 1 (CHRM1) small molecule antagonists, cell-based qHTS assay (AID 1963588). Also: nearly all actives have a fitted effect of over 40% in size. The method, boiled down:
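Compounds were tested at 15 concentrations in three independent runs. Dye-loaded CHRM1-CHO cells were exposed 5 min at room temperature before stimulation by acetylcholine added at 50nM. Intracellular calcium was read kinetically on FDSS for 3 min.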

Test [10] shares this target. Briefly: Cholinergic receptor muscarinic 1 (CHRM1) small molecule agonists, cell-based qHTS assay (AID 1963589). Also: nearly all actives have a fitted effect of over 35% in size. The gist of the method: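 Agonist-mode calcium-flux screen: compounds at 15 concentrations, three independent runs, were pin-transferred onto dye-loaded human CHRM1-CHO cells. Fluorescence was then recorded kinetically every second over minutes.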
A short description of test [11]: cAMP Responsive Elements (CRE) small molecule agonists, cell-based qHTS assay (AID 1963590). The method, boiled down: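 Agonist mode: compound added to CRE-bla HEK 293T cells (2,000/well, 18 h after plating) for 3 h at 37 C/5% CO2. Reporter activity detected via FRET beta-lactamase substrate, 2 h room-temperature loading.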
In test [12] the target is Beta-2 adrenergic receptor (Homo sapiens) (UniProt P07550). Briefly: Adrenergic beta2 receptor (ADRB2) small molecule antagonists, cell-based qHTS assay (AID 1963592). Also: nearly all actives have a fitted effect of over 50% in size. Also: potency is read from the fitted curve at half-maximal effect. The method, boiled down: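 Assay format: CHO-ADRB2 cells, 18-20hr seeding at 37C/5% CO2, then compound plus 1nM isoproterenol agonist mix for 0.5hr RT. Homogeneous time-resolved fluorescence cAMP detection after 1hr, expressed as 665/615 nm ratio.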
Beta-2 adrenergic receptor (Homo sapiens), sequence (P07550 whole entry, looked up): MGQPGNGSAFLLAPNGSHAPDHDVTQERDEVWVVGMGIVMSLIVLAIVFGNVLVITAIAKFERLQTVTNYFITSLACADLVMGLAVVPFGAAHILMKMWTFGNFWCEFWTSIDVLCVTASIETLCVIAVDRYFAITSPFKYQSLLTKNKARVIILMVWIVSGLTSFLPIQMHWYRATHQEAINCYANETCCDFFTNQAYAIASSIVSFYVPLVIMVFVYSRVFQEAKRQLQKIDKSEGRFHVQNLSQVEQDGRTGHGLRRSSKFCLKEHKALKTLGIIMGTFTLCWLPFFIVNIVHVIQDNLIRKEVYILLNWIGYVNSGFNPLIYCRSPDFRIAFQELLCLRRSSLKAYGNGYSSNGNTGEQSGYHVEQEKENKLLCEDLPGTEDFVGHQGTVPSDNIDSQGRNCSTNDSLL

Test [13] has the same target. Description: Adrenergic beta2 receptor (ADRB2) small molecule agonists, cell-based qHTS assay (AID 1963593).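 Also: CHO cells stably overexpressing human ADRB2.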 The method, boiled down:
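CHO cells stably over-expressing ADRB2 were plated overnight at 37C, then dosed with compounds plus a stimulation mix containing 100uM IBMX and 25uM Ro-20-1724 for 0.5hr at room temperature. cAMP was measured by HTRF competition, 1hr.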

Test [14] has as its target D(2) dopamine receptor (Homo sapiens) (UniProt P14416). Briefly: Dopamine D2 receptor (DRD2) small molecule agonists, cell-based qHTS assay (AID 1963594). Also: nearly all actives have a fitted effect of over 35% in size. Also: potency is read from the fitted curve at half-maximal effect. The method, boiled down:
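HEK293 cells stably expressing DRD2 were cultured 24 h at 37 C, then given Ro20-1724 (0.1 mM final) and compounds for 10 min at room temperature. NKH477 (200nM) was then added for 30 min. cAMP was read by HTRF.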

For test [15] the target is unchanged. Briefly: Dopamine D2 receptor (DRD2) small molecule antagonists, cell-based qHTS assay (AID 1963595; active = well fitted inhibition curve with a large enough effect in the signal ratio in the repeat runs, with a control signal flat; the % refers to the signal ratio). The method, boiled down:
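Readout: HTRF cAMP, cAMP-d2 competing with cellular cAMP for anti-cAMP cryptate, read after 1 h. Cells: DRD2-HEK293. Conditions: 0.1 mM Ro20-1724, 12 nM quinpirole, 200 nM NKH477, 30 min RT.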

For test [16], the target named is Gonadotropin-releasing hormone receptor (Homo sapiens) (UniProt P30968). Briefly: Human gonadotropin-releasing hormone receptor (GnRHR) small molecule agonists, calcium flux assay in GnRHR-HEK293 cells (AID 1920063). Also: nearly all actives have a fitted effect of over 35% in size. The gist of the method:
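Agonist mode: compounds at 15 concentrations, in triplicate, went onto calcium dye-loaded GnRHR-HEK293 cells. Intracellular calcium was then followed as 480/540 nm fluorescence at 1 s intervals over 3 min.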

A short description of test [17]: p53 small molecule agonists, cell-based qHTS assay with rat liver microsomes: qHTS cell viability counter screen (AID 1963580). Also: nearly all actives have a fitted effect of over 45% in size. Also: potency is read from the fitted curve at half-maximal effect. The method, boiled down: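 Counter screen for cytotoxicity under metabolic activation: rat liver microsomes and NADPH, 0.5 mg/mL final each, added with compounds to p53RE-bla HCT-116 cells; 16 h at 37 C, then ATP luminescence read.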
A short description of test [18]: p53 small molecule agonists, cell-based qHTS assay (AID 1963582; active = well fitted activation curve with a large enough effect in the signal ratio in the repeat runs, not every such curve was filed as active; the % refers to the signal ratio). The gist of the method:
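Read-out is beta-lactamase FRET fluorescence after 2 h at room temperature with LiveBLAzer B/G substrate. p53 response element-bla cells were treated 16 h at 37 C with compounds in DMSO, added 5 h after seeding.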

Test [19] in a line: cAMP Responsive Elements (CRE) small molecule antagonists, cell-based qHTS assay (AID 1963591; active = well fitted inhibition curve with a large enough effect in the signal ratio in the repeat runs, not every such curve was filed as active; the % refers to the signal ratio). The gist of the method: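 Antagonist mode: compounds are added alongside the adenylyl cyclase activator NKH477 (0.25 uM final) to CRE-bla HEK293T cells for 3 h. LiveBLAzer FRET substrate, 2 h at room temperature, reports bla expression.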

Values joined by “and” are separate entries in the source; they are usually repeats but may differ in a detail not shown here. Equal values may be shown once. Inconclusive results are not listed. The source holds several records for some structures; these can differ, active in one and inactive in another. Active and inactive are the calls of the source. Unless noted, calls follow the shape of the full dose curve.

KiSS-1 receptor (Homo sapiens), sequence (Q969F8 whole entry, looked up): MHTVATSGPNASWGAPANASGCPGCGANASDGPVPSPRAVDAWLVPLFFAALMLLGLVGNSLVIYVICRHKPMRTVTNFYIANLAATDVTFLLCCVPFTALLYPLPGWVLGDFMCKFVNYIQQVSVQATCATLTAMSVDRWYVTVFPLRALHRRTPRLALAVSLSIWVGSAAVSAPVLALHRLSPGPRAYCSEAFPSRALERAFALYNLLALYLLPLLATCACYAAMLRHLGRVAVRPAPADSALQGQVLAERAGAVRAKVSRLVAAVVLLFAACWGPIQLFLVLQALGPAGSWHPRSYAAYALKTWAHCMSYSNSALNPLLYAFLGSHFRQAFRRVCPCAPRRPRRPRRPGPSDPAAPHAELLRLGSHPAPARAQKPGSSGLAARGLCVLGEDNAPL
Gonadotropin-releasing hormone receptor (Homo sapiens), sequence (P30968 whole entry, looked up): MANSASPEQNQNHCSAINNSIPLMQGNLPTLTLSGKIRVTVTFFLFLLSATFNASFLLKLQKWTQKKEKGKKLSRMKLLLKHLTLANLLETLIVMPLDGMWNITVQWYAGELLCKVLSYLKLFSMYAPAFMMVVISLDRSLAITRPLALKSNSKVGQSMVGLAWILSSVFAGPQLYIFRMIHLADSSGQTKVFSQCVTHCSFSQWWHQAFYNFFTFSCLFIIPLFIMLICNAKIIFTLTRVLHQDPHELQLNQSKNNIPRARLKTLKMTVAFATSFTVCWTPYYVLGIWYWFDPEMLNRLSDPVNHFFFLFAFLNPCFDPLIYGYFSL
5-hydroxytryptamine receptor 2A (Homo sapiens), sequence (P28223 whole entry, looked up): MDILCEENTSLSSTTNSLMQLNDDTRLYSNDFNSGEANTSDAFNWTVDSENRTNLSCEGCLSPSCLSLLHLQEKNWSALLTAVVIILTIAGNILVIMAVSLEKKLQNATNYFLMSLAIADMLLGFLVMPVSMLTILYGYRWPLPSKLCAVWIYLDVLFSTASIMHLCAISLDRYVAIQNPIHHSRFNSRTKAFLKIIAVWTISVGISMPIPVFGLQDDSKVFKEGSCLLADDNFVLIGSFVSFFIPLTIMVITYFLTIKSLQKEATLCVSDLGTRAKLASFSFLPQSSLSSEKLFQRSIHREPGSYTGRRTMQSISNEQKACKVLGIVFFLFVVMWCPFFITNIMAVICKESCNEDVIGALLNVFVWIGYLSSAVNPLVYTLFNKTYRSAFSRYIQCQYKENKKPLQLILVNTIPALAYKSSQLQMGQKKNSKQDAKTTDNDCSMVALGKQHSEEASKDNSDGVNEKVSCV
Muscarinic acetylcholine receptor M1 (Homo sapiens), sequence (P11229 whole entry, looked up): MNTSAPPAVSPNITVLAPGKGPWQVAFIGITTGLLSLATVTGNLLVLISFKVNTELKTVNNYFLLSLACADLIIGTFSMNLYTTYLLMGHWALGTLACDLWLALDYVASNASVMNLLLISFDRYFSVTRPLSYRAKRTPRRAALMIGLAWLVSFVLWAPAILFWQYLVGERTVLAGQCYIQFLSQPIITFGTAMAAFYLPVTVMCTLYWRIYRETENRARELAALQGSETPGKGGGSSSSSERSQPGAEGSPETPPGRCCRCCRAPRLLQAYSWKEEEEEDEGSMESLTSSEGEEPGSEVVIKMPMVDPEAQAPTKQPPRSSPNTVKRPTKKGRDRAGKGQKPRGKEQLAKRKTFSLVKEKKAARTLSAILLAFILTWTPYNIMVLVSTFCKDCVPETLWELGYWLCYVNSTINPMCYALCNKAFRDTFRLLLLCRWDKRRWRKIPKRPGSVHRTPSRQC
D(2) dopamine receptor (Homo sapiens), sequence (P14416 whole entry, looked up): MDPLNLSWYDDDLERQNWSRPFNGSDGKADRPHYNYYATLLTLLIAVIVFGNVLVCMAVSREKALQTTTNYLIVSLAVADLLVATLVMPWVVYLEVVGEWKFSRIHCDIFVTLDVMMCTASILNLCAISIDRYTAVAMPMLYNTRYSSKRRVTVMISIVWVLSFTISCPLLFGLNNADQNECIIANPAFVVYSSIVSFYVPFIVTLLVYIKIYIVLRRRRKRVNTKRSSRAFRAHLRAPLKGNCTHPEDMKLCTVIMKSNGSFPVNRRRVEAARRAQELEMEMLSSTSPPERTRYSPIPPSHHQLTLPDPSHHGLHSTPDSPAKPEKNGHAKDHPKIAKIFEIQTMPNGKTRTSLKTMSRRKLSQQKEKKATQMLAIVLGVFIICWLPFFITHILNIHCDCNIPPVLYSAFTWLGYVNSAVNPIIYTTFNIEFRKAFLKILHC

Consider `CC(C)OC(=O)Nc1cccc(Cl)c1`, for which the Potency entry in test [1], in [2], in test [3], in test [4], in [5] and in test [6] was “inactive” each time. Moreover, the Potency result in [7], in test [8], in [9], in test [10], in test [11] and in test [12] was “inactive” each time. Besides, the Potency result in [13], in test [14] and in test [15] was “inactive” throughout.

Take `COc1cc(N)c(Cl)cc1C(=O)NC1CN2CCC1CC2` (stereo not given): the Potency result in [16], in test [2], in test [3], in test [4], in [17] and in [6] was “inactive” in each case. Further, the Potency result in [18], in [8], in [9], in test [10], in test [11] and in test [19] was “inactive” each time. In addition, the Potency entry in [12], in test [13], in [14] and in [15] was “inactive” in each case. The Potency in [7] is 5.79 µM (active).

With `CN(C)C(=S)S`, the Potency result in test [16], in test [1], in test [5], in test [6], in [7] and in [9] was “inactive” throughout. Further, the Potency result in [10], in test [11], in [19], in test [13], in test [14] and in test [15] was “inactive” each time. Besides, the Potency entry in [17] is “inactive and 8.08 µM (active)”.

On to `CCN(CC)CCO`, for which the Potency result in [1], in test [2], in test [4], in [5], in test [17] and in test [6] was “inactive” throughout. In addition, the Potency result in [18], in test [8], in test [9], in test [10], in [11] and in test [19] was “inactive” throughout. The Potency entry in [12], in test [14] and in test [15] was “inactive” in each case.

On to `CCCCCCCCCC(CC)c1ccc(S(=O)(=O)O)cc1` (stereo not given), for which the Potency result in test [1], in test [2], in [9], in test [11], in test [19] and in test [12] was “inactive” each time. The Potency result in [13] and in test [15] was “inactive” each time. Also, the Potency result in [17] was “inactive and 40.8 µM (active)”; in [6], “inactive and 48.5 µM (active)”; in [7], “inactive and 37.5 µM (active)”; in [14], “inactive and 54.5 µM (active)”.

Consider `C=CCO`, for which the Potency result in [1], in test [2], in test [3], in test [4], in test [5] and in test [17] was “inactive” each time. Besides, the Potency result in test [6], in [18], in [11], in [19], in test [13] and in test [14] was “inactive” each time. In test [15], the Potency entry is “inactive”. Further, in test [12], the Potency entry is “inactive and 61.1 µM (active)”.

With `N#Cc1cccc(C#N)c1`, the Potency entry in test [1], in [4], in test [17], in [6], in test [18] and in [7] was “inactive” in each case. For the same compound, the Potency entry in test [8], in test [9], in test [10], in test [11], in [19] and in test [12] was “inactive” throughout. In addition, the Potency entry in test [14] and in [15] was “inactive” in each case.

With `Cc1cccc(C)c1N`, the Potency entry in test [1], in test [2], in test [3], in test [4], in [17] and in test [6] was “inactive” in each case. The Potency entry in test [18], in [7], in [8], in [9], in [10] and in test [11] was “inactive” in each case. The Potency entry in test [19], in test [12], in test [14] and in test [15] was “inactive” in each case.

For `CN1C(=O)CN=C(c2ccccc2)c2cc(Cl)ccc21`, the Potency entry in [16], in [2], in [6], in test [18], in [11] and in test [19] was “inactive” each time. The Potency result in test [12], in test [14] and in [15] was “inactive” in each case.
